Compound activity deposited in PubChem by National Center for Advancing Translational Sciences (NCATS).
Only some compounds are listed: those with a hit (about 2.6% of all), similar ones and a draw of the others.
BRCA1 expr up = qHTS Assay to Identify Small Molecule Activators of BRCA1 Expression; Potency, µM (highest dose often 46.1 µM), actives largely listed as activators; AID 624202, 2012; MCF7-BRCA1-FFLuc reporter, luminescence, 48 h; response scale: scaled: vehicle 0%, 10 µM genistein 100%; hit rate 1.1% among 380,000; also: nearly all actives have a fitted effect of over 80% in size
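MCF7-BRCA1-FFLuc, 2000 cells/well; 2 h attach, 37 °C/5% CO2; compound 48 h; luciferase substrate 15 min; luminescence end-point. Norm. to genistein 10 microM max activation and DMSO; concentration-response curves fitted.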
GLP-1R agonist = qHTS of GLP-1 Receptor Agonists. hit rate 0.007% among 380,000. Potency, µM (titrated, usually from 45.6 µM), most hits filed as activators. HEK293 GLP-1R CRE-luciferase, luminescence, 4-6 h; cells express a hypersensitive GLP-1R form. AID 624172, 2012. Glucagon-like peptide 1 receptor (Homo sapiens), P43220
Target sequence (P43220 whole entry, looked up): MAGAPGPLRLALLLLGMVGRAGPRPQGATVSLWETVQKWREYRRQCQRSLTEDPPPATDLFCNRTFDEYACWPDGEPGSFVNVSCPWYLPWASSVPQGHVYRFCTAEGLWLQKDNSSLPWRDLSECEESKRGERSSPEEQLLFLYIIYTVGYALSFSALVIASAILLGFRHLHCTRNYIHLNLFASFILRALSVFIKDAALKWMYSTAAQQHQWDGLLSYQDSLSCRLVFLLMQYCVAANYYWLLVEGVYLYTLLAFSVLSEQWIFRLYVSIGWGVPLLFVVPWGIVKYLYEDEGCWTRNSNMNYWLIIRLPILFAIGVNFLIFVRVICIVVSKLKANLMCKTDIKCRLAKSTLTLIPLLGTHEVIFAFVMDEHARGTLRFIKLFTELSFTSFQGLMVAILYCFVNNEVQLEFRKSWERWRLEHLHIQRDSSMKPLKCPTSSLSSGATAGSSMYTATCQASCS
GLP1R cytotox = qHTS of GLP-1 Receptor Inverse Agonists: Cytotox Screen; Potency, µM (titrated, usually from 38.3 µM), hits mostly inhibitors; AID 624418, 2012; hit rate 0.13% among 410,000; HEK293 cAMP-luciferase reporter cells, luminescence, 24 h;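 also: loss of luciferase light is scored as toxicity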
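Compound-treated cells are incubated 24 hr at 37 deg C under 5% CO2 after a 12 hour attachment period, then luciferase detection reagent is added and luminescence is measured following 12 min at room temperature; lowered signal indicates toxicity.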
GLP-1R inv ag = qHTS of GLP-1 Receptor Inverse Agonists (Inhibition Mode). Glucagon-like peptide 1 receptor (Homo sapiens), P43220. HEK293 GLP-1R CRE-luciferase, luminescence, 24 h; GLP-1R form is constitutively active. Potency, µM (highest dose often 38.3 µM), usual class: inhibitors. hit rate 1.6% among 410,000; also: nearly all actives have a fitted effect of over 55% in size
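HEK293 cells stably co-expressing a cAMP-responsive luciferase reporter and constitutively active GLP-1R were seeded, incubated 12 h, then exposed to compounds for 24 h at 37 C. Luminescence was read 12 min after detection reagent; inverse agonists lower signal.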
Large screens that a line does not name were inactive; ! = not active in a repeat. Calls follow the shape of the dose curve; as a rule, active = well fitted curve in the direction sought with a large enough effect; inconclusive = small, poorly fitted or top-dose-only effect, or another doubt; inactive = no such curve, though single readings can be large; an effect the other way counts as inactive or inconclusive.

CN(C)C(=O)c1cccc(COc2ccc(N3C(N)=NC(N)=NC3(C)C)cc2Cl)c1	GLP-1R inv ag 2.24µM
Cc1ccc(NC(=O)Nc2ccc(Cl)cn2)cc1	BRCA1 expr up 4.5µM
CN1C(=S)SC(C)(C)C1N(O)C(=O)Nc1ccc(Cl)cc1 (stereo not drawn)	GLP-1R inv ag inconclusive
CC(C)(c1ccc(O)c([N+](=O)[O-])c1)c1ccc(O)c([N+](=O)[O-])c1	none
N#C/C(=C\c1ccc(OCc2cccc(C(=O)O)c2)cc1)C(=O)NCc1ccco1	GLP-1R inv ag 8.9µM
CCOC(=O)C1=C(CNCc2ccc(C)cc2)NC(=O)NC1c1ccc(OC)cc1 (stereo not drawn)	GLP1R cytotox inconclusive, GLP-1R inv ag 12.6µM
c1ccc(OCCCCN2CCCCC2)cc1	none
COc1ccc(C2=C(C)C(=NCCCN3CCN(c4cc(Cl)ccc4C)CC3)NS2(=O)=O)cc1	GLP-1R inv ag 8.9µM (no result: BRCA1 expr up, GLP-1R agonist)
CC(=NNC(=S)N1CC2CCC(CC2)C1)c1ccccn1	GLP1R cytotox 6.3µM, GLP-1R inv ag inconclusive
CCOc1ccc(C2NC(=O)CCC2[N+](=O)[O-])cc1 (stereo not drawn)	none
CC(NCC(O)COc1ccc2ccccc2c1)c1ccccc1 (stereo not drawn)	GLP1R cytotox inconclusive, GLP-1R inv ag 2.82µM
O=C(CSc1nc2cc(Cl)ccc2o1)N1CCOCC1	none
Cc1cc(C2=NNC(=NCCc3ccccc3)SC2)c(C)n1CC1CCCO1 (stereo not drawn)	none
Cc1ccccc1-c1n[nH]nc1C1=CC(=O)C[C@H](c2ccc(F)cc2)C1	none
CC(=O)c1cccc(NC(=O)CCn2nc(C)c(S(=O)(=O)N(C)C)c2C)c1	none (no result: BRCA1 expr up, GLP-1R agonist)
CCOC(CNC(=O)c1ccc2c(c1)ncn2-c1ccc(F)c(F)c1)OCC	none
CCOc1nc(Nc2ccc(F)cc2)nc(N2CCN(c3ccc(OC)cc3)CC2)n1	GLP-1R inv ag inconclusive
CC1SC(C)C(=O)N(CC(=O)Nc2ccc([N+](=O)[O-])cc2)C1=O (stereo not drawn)	none
COc1ccccc1C(=O)Nc1ccnn1C1CCN(CCCC2CCCC2)CC1	GLP1R cytotox inconclusive, GLP-1R inv ag inconclusive
C=CCNC(=S)Nc1sc2c(c1C(=O)OCC)CC(C)(CC)OC2 (stereo not drawn)	GLP1R cytotox 10µM
CCC(=O)Nc1ccc(F)c(Cl)c1	none
CO/N=C(\C(=O)N[C@@H]1C(=O)N2C(C(=O)[O-])=C(C[N+]3(C)CCCC3)CS[C@@H]12)c1csc(N)n1	none (no result: BRCA1 expr up, GLP1R cytotox, GLP-1R inv ag)
C/C(=N\NS(=O)(=O)c1ccccc1)c1ccc2c(c1)OCCO2	none
O=C(c1cc(Cl)ccc1OCc1ccccc1)N1CCOCC1	none
Cc1cnc(C(=O)OCC(=O)Nc2ccc(OCc3ccccc3)cc2)cn1	BRCA1 expr up 10µM
Cc1ccc(C(=O)NC2CCCCCCC2)cc1S(=O)(=O)N1CCOCC1	BRCA1 expr up 10µM, GLP-1R inv ag inconclusive
Cc1ccc(NC(=O)Nc2cccnc2)cc1Cl	BRCA1 expr up 12.6µM, GLP-1R inv ag inconclusive
Cc1nnc(SCc2ccccc2)nc1-c1ccccc1	BRCA1 expr up 11µM, GLP-1R inv ag inconclusive
OC(c1ccc(F)c(F)c1)c1nc(-c2csc3ccccc23)cs1 (stereo not drawn)	GLP-1R inv ag inconclusive
Clc1ccc(C2=NNC(=NCC3CCCO3)SC2)cc1 (stereo not drawn)	BRCA1 expr up 2.51µM, GLP1R cytotox inconclusive, GLP-1R inv ag inconclusive
O=C(CSc1nc2c(sc3ccccc32)c(=O)n1CCO)NCc1ccco1	none
C[C@H](CO)N1C[C@H](C)[C@@H](CN(C)S(=O)(=O)c2cn(C)cn2)Oc2ncc(Br)cc2C1=O	none
COc1ccc(C2Nc3ccccc3C(=O)N2Cc2ccco2)cc1COc1ccc(F)cc1 (stereo not drawn)	GLP-1R inv ag 10µM
Clc1ccc(C2CC(c3ccco3)n3ncnc3N2)cc1Cl (stereo not drawn)	GLP-1R inv ag 10µM
CCCNC(=S)NC1CC2CCCC(C1)N2Cc1ccccc1OC (stereo not drawn)	none
Cc1cccc2nc(CSc3ccc(Cl)cc3)cn12	BRCA1 expr up 4.5µM, GLP1R cytotox inconclusive, GLP-1R inv ag inconclusive
COc1cc(C=NNc2ccccc2)ccc1OC(=O)c1ccccc1	GLP-1R inv ag 1µM
CCOCCCNC(=O)C1CCN(c2nn3cc(-c4ccc(F)cc4)nc3s2)CC1	none (no result: BRCA1 expr up, GLP-1R agonist)
O=C(CC1N=C2c3ccccc3N=C(SCc3cccc(F)c3)N2C1=O)NCc1ccc2c(c1)OCO2 (stereo not drawn)	GLP-1R inv ag inconclusive (no result: BRCA1 expr up, GLP-1R agonist)
CCCCN(c1ccccc1)S(=O)(=O)c1cccc(C(=O)Nc2c(C)n(C)n(-c3ccccc3)c2=O)c1	GLP-1R inv ag 11.2µM
COc1ccc(CCNC(=O)Cn2cc(C(=O)c3ccc(Cl)cc3)c(=O)c3ccc(C)nc32)cc1OC	none (no result: BRCA1 expr up, GLP-1R agonist)
Oc1oc(-c2ccccc2)nc1C=NCc1ccccc1	BRCA1 expr up 10µM
Cc1cc(C(=O)NNc2cc(Cl)ccc2Cl)no1	GLP-1R inv ag inconclusive
c1ccc(CN2CCN(CCOCCOc3cccc4ccccc34)CC2)cc1	GLP1R cytotox inconclusive, GLP-1R inv ag 7.9µM
COc1cccc(COc2ccc3c(C)cc(=O)oc3c2)c1	BRCA1 expr up 2.8µM
COc1ccc(C(=O)N/N=C\c2ccoc2)cc1	BRCA1 expr up inconclusive
COc1ccccc1CN1C2CCCC1CC(NC(=O)/C=C/c1ccccc1)C2 (stereo not drawn)	GLP1R cytotox inconclusive, GLP-1R inv ag 10µM
CCc1nnc(NC(=O)Nc2ccccc2OC)s1	BRCA1 expr up 6.31µM
CN(CC(=O)N1CCc2ccccc21)S(=O)(=O)c1ccc(Cl)cc1	GLP-1R inv ag inconclusive
O=C(C1CCCN(S(=O)(=O)c2ccc(Br)cc2)C1)N1CCN(Cc2ccccc2)CC1 (stereo not drawn)	GLP-1R inv ag inconclusive
O=C(Cc1nc2ccccc2[nH]c1=O)c1ccccc1	BRCA1 expr up 5.6µM
O=C(Nc1nnc(SCc2ccccc2)s1)c1cc2c(s1)CCCC2	none
CCSc1nc(-c2ccc(Cl)cc2)nc2c1Cc1c(CO)cnc(C)c1O2	none (no result: BRCA1 expr up, GLP-1R agonist)
CCCc1cc(=O)oc2cc(OCC(=O)Nc3ccc(S(N)(=O)=O)cc3)ccc12	none
Cc1c(C(=O)Nc2cccc(C(F)(F)F)c2)oc2ccc(S(=O)(=O)N3CCC4(CC3)OCCO4)cc12	none (no result: BRCA1 expr up, GLP-1R agonist)
Cc1ccc(S(=O)(=O)NC(CC(C)C)C(=O)NCCCn2nc(C)cc2C)cc1 (stereo not drawn)	none
COc1cc(/C=N/n2cnnc2)ccc1OCc1ccc(C)cc1	BRCA1 expr up 10µM
COc1ccc2c(c1)OC[C@H]1[C@H]2N2C(=O)CN(CCc3c[nH]c4ccccc34)C(=O)[C@@]2(C)[C@H]1c1ccccc1	GLP-1R inv ag 5µM
O=C1CC(=C(c2ccccc2)c2ccccc2)C(=O)N1CCCCN1CCN(c2ccccc2)CC1	GLP1R cytotox inconclusive, GLP-1R inv ag 1.26µM
Cc1cc(C)cc(-n2c(SCC(=O)NC3CCCCC3)nc3c([nH]c4ccccc43)c2=O)c1	none
Fc1cccc(NC(=S)NCc2ccccn2)c1	GLP1R cytotox 10µM, GLP-1R inv ag inconclusive
Cc1ccc(C(=O)Nc2ccccc2C(=O)N2CC3(C)CC2CC(C)(C)C3)cc1 (stereo not drawn)	GLP-1R inv ag 10µM
COCCNC(=O)c1cc2oc3ccccc3c2n1C	BRCA1 expr up 10µM
COc1ccc(N(CC(=O)Nc2ccc(Cc3ccncc3)cc2)S(=O)(=O)c2ccccc2)cc1	none
CCN(CC)CCCNC(=O)c1cc2c(-c3ccc(Cl)cc3)nn(C)c2s1	GLP1R cytotox inconclusive, GLP-1R inv ag 3.5µM
Cc1nn(C)c(C)c1CNC(=O)Nc1ccc(Cl)cc1	BRCA1 expr up 6.31µM
